Measured values reported in PubChem BioAssay (EPA / NIEHS).
“And” between values parts separate entries of the source, which are not always exact repeats. Identical values can stand only once. Records with an inconclusive call do not appear. Some structures have more than one record in an assay (separate samples or runs), and their calls can disagree. The source made the active and inactive calls. Rule for the calls: active = hit-call score of the fitted dose curve at least 0.9, where 1 is the maximum; inconclusive = response in the unintended direction; inactive = score below 0.9.

Tested on: not listed separately
Assay: TOX21_p53_BLA_p5_viability: Viability Assessment in the Tox21 HCT-116 p53 Agonism Beta-lactamase Assay, Phase 5 (AID 2283600)
Outline: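 Cells were plated at 4000/well, rested 5 h at 37C, then given compounds in DMSO (217-fold dilution) for 16 h at 37C, 5% CO2. Following the CCF4-AM beta-lactamase read, CellTiter-Glo was added and luminescence was read after 30 min at room temperature.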

Row | Compound | outcome | AC50
1 | C=CCN=C=S | inactive | 
2 | COC(=O)c1cc(Oc2ccc(Cl)cc2Cl)ccc1[N+](=O)[O-] | inactive | 
3 | O=S1OC[C@@H]2[C@H](CO1)[C@]1(Cl)C(Cl)=C(Cl)[C@@]2(Cl)C1(Cl)Cl (stereo partly drawn) | inactive | 
4 | O=c1[nH]c2ccccc2n1C1CCN(CCCC(c2ccc(F)cc2)c2ccc(F)cc2)CC1 |  | 75.5 µM (active) and 31.9 µM (active)
5 | C[CH2][Hg][S]c1ccccc1C(=O)O |  | 46.1 µM (active) and 7.05 µM (active)
6 | CC(O)(CS(=O)(=O)c1ccc(F)cc1)C(=O)Nc1ccc(C#N)c(C(F)(F)F)c1 (stereo not drawn) | inactive | 
7 | O=[N+]([O-])c1ccc(Cl)c([N+](=O)[O-])c1 |  | 44 µM (active) and 44.4 µM (active)
8 | O=C(O)CC(O)(CC(=O)O)C(=O)O | inactive | 
9 | O=c1oc2ccccc2c(O)c1C(CC(O)c1ccc(-c2ccc(Br)cc2)cc1)c1ccccc1 (stereo not drawn) | inactive | 19.3 µM (active)
10 | CCOC(=O)OC1=C(c2cc(C)ccc2C)C(=O)NC12CCC(OC)CC2 (stereo not drawn) | inactive | 
11 | O=[N+]([O-])c1ccc(Nc2ccccc2)cc1 | inactive | 66.3 µM (active)

Biological target: Cellular tumor antigen p53 (Homo sapiens) (UniProt P04637)
Sequence (P04637 whole entry, looked up): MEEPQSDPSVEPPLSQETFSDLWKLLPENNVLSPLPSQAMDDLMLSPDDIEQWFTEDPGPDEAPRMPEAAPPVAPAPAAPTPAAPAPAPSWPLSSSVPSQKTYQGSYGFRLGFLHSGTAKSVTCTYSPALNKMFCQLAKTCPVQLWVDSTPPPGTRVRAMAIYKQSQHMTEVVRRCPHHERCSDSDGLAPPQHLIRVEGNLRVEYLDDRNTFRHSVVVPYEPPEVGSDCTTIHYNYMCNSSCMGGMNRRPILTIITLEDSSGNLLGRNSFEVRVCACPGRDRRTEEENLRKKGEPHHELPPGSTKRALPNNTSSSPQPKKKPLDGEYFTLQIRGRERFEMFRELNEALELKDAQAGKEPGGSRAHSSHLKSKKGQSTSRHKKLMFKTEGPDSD
Assay: TOX21_p53_BLA_p4_ratio: Tox21 HCT-116 p53 Agonism Beta-lactamase Assay, Ratio, Phase 4 (AID 2283601)
Outline: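 HCT116 cells carrying an inducible beta-lactamase reporter were plated at 4000 cells/well, rested 5 h, then exposed to compounds in DMSO (217-fold dilution) for 16 h at 37C. CCF4-AM substrate was loaded 2 h at room temperature; 460/530 nm emission ratio scored gain-of-signal versus DMSO.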

Row | Compound | outcome | AC50
12 | C=CCN=C=S | inactive | 
13 | COC(=O)c1cc(Oc2ccc(Cl)cc2Cl)ccc1[N+](=O)[O-] | inactive | 
14 | O=S1OC[C@@H]2[C@H](CO1)[C@]1(Cl)C(Cl)=C(Cl)[C@@]2(Cl)C1(Cl)Cl (stereo partly drawn) | inactive | 
15 | O=c1[nH]c2ccccc2n1C1CCN(CCCC(c2ccc(F)cc2)c2ccc(F)cc2)CC1 | inactive | 19.8 µM (active)
16 | C[CH2][Hg][S]c1ccccc1C(=O)O |  | 46.1 µM (active) and 34.6 µM (active)
17 | CC(O)(CS(=O)(=O)c1ccc(F)cc1)C(=O)Nc1ccc(C#N)c(C(F)(F)F)c1 (stereo not drawn) | inactive | 
18 | O=[N+]([O-])c1ccc(Cl)c([N+](=O)[O-])c1 | inactive | 22.7 µM (active)
19 | O=C(O)CC(O)(CC(=O)O)C(=O)O | inactive | 
20 | O=c1oc2ccccc2c(O)c1C(CC(O)c1ccc(-c2ccc(Br)cc2)cc1)c1ccccc1 (stereo not drawn) | inactive | 20.4 µM (active)
21 | CCOC(=O)OC1=C(c2cc(C)ccc2C)C(=O)NC12CCC(OC)CC2 (stereo not drawn) |  | 54.7 µM (active)
22 | O=[N+]([O-])c1ccc(Nc2ccccc2)cc1 | inactive | 43.1 µM (active)
